LDHA block – qHTS assay for inhibitors of human lactate dehydrogenase; activity change, % (values are at about 110 or 230 µM); AID 1347041, 2019; L-lactate dehydrogenase A chain (Homo sapiens), P00338; purified LDHA, NADH/diaphorase-resazurin fluorescence; active compounds read low; 480,000 tested, 0.15% active; in the data active = activity change below about -30%; inconclusive = mostly about -25% to -30%;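 also: plate controls were DMSO wells for no effect and wells without enzyme for full effect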
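Remaining NADH was detected by diaphorase (0.133 mg/mL) converting 37 µM resazurin to fluorescent resorufin, read at 0 and 20 minutes. The preceding 5-minute room-temperature reaction used 2 nM LDHA, 0.2 mM sodium pyruvate and 0.06 mM NADH at pH 7.4.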
VP16 counter – VP16 counterscreen qHTS for inhibitors of ROR gamma transcriptional activity; Potency, µM (series often up to 53.6 µM), for inactives: at the top dose activity, negative = inhibition, most hits filed as inhibitors; Drosophila S2 Gal4-VP16 UAS-luciferase, luminescence, 20 h; AID 2546, 2010; 310,000 tested, 3.5% active;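 also: Gal4-VP16 expression switched on by copper sulfate through the metallothionein promoter; potency is read from the fitted curve at half-maximal effect; nearly all actives have a fitted effect of over 50% in size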
IL1B secr inh – qHTS for Inhibitors of Inflammasome Signaling: IL-1-beta AlphaLISA Primary Screen. activity change, % at 57.5 µM. 360,000 tested, 4.7% active. THP-1 LPS/ATP IL-1B secretion, AlphaLISA, 16 h; active compounds read low; in the data active = activity change below about -50%; inconclusive = mostly about -30% to -49%
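THP-1 cells pretreated 1 hr with compounds (up to 57.5 uM final), then stimulated with LPS (250 ng/mL final) plus ATP (1.25 mM final); secreted IL-1B measured by AlphaLISA after 16 hr, decreased signal indicating inhibition.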
TDP1 cell CPT – qHTS for Inhibitors of human tyrosyl-DNA phosphodiesterase 1 (TDP1): qHTS in cells in presence of CPT. chicken DT40 Tdp1-/-;hTDP1 cells + 20 nM CPT, ATP luminescence, 48 h. Potency, µM (highest dose often 46.2 µM), inactives show at the top dose activity change, negative = growth inhibition, hits mostly inhibitors. 420,000 tested, 12% active. AID 686979, 2013; also: potency is read from the fitted curve at half-maximal effect; nearly all actives have a fitted effect of over 55% in size
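Chicken DT40 Tdp1-/- cells complemented with human TDP1, 400 cells/well, exposed to compounds plus 20 nM camptothecin for at least 48 h at 37 C; viability read as ATP content by CellTiter-Glo luminescence.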
TDP1 cell noCPT – qHTS for Inhibitors of human tyrosyl-DNA phosphodiesterase 1 (TDP1): qHTS in cells in absence of CPT; DT40 Tdp1-/- hTDP1 cells, no CPT, ATP luminescence, 48 h; Potency, µM (highest dose often 46.2 µM), for the others: at the top dose activity change, negative = growth inhibition, usual class: inhibitors; 420,000 tested, 15% active; AID 686978, 2013; also: potency is read from the fitted curve at half-maximal effect; nearly all actives have a fitted effect of over 55% in size
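Stably hTDP1-transfected Tdp1-null chicken DT40 cells were treated with library compounds minus camptothecin and grown for at least 48 hr at 37 °C, after which cellular ATP was quantified by luminescence.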
RORg inh – qHTS for inhibitors of ROR gamma transcriptional activity. Potency, µM (highest dose often 53.6 µM), inactives show top-dose activity change, negative = inhibition, usual class: inhibitors. Nuclear receptor ROR-gamma (Mus musculus), P51450. 310,000 tested, 5.4% active. Drosophila S2 Gal4-RORgamma UAS-luciferase reporter, 20 h; also: potency is read from the fitted curve at half-maximal effect; nearly all actives have a fitted effect of over 60% in size
Target sequence (P51450 whole entry, looked up, the tested form may be a part): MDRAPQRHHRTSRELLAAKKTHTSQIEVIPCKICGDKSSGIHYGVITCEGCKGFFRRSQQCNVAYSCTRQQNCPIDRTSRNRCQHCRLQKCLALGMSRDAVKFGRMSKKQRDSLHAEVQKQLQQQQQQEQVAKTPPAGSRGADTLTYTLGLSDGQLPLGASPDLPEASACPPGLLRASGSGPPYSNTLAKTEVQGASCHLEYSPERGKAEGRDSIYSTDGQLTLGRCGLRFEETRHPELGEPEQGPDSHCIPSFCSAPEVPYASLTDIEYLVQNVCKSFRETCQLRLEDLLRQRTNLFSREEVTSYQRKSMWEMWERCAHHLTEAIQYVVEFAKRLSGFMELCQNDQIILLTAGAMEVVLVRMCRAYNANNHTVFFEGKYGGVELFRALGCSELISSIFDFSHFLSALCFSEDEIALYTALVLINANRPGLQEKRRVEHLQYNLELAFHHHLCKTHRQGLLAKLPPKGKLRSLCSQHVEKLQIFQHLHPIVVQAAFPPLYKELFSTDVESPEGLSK
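Using a luciferase readout, inhibitors were identified by reduced reporter activity in Drosophila cells coexpressing a copper-inducible Gal4–ROR gamma fusion and UAS-driven Photinus luciferase, incubated 20 hr after 700 uM copper sulfate.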
An asterisk follows results filed as active; u = inconclusive; x = not tested or not shown; [ ] = remark or other dose. This is a sample that favours compounds with a hit; in the whole collection about 18% have one here. Unless noted, calls follow the shape of the dose curve; as a rule, active = well fitted curve in the direction sought with a large enough effect; inconclusive = small, poorly fitted or top-dose-only effect, or another doubt; inactive = no such curve, though single readings can be large; an effect the other way counts as inactive or inconclusive. Unless noted, % is scaled to controls: 0 for no effect and ±100 for the full control effect.

SMILES | LDHA block | VP16 counter | IL1B secr inh | TDP1 cell CPT | TDP1 cell noCPT | RORg inh
COc1cc(C(O)c2nc(-c3ccc4ccccc4c3)cs2)ccc1F (stereo not given) | 0 | x | -17 | 23µM* | 21µM* | x
Cc1ccc(NC(=O)C2CCCC2)c(Br)c1 | -4 | x | -28 | -21% | -19% | x
CCC(C(=O)NC1CCCC1)N(C(=O)c1snc(C(N)=O)c1N)c1ccc(OC)cc1 (stereo not given) | 0 | -2% | 23 | u | 13% | 0%
CN(CCCC1CCCC1)C(=O)CCc1nnc(-c2ccccc2)o1 | 0 | -10% | 1 | -28% | u | 29%
O=C1CSc2ccc(S(=O)(=O)N3CCCC3)cc2N1 | 9 | x | x | x | x | x
O=C(Oc1ccccc1)N1CCC2(CC1)CN(c1ccncc1)C2 | x | 2% | x | 13µM* | 10µM* | -20%
O=C(CN1CCN(c2ncccn2)CC1)Nc1ccccc1-n1cccc1 | -15 | u | -23 | u | 13µM* | 27%
COc1cc(C(=O)NCCSc2c(C)[nH]c3ccccc23)cc(OC)c1OC | -3 | x | x | u | 15µM* | x
CCN(CC)CC(=O)NC(=O)NCCc1cccs1 | -9 | x | x | x | x | x
Cc1cccc(Cn2c(SCCc3ccccc3)nc3c2c(=O)[nH]c(=O)n3C)c1 | -6 | x | x | x | x | x
COc1ccc(CCn2c(CCCOc3ccc(Cl)cc3Cl)n[nH]c2=S)cc1OC | -5 | x | x | x | x | x
CCOC(=O)N1CCC(NC(=O)c2cc3c(=O)n(C)c4ccccc4c3n2C)CC1 | 1 | -12% | -5 | 21µM* | u | -25%
COc1ccc(Nc2cc(C)nc3ccccc23)cc1 | -13 | 5% | u | u | 18µM* | -3%
Cc1csc2nc(O)c(C(=O)NCc3ccc4c(c3)OCO4)c(=O)n12 | 5 | x | 0 | u | 23µM* | x
CCN(Cc1ccccc1)C(=O)CN1C(=O)COc2ccc(S(=O)(=O)NC3CCCC3)cc21 | -3 | -1% | -1 | 16µM* | u | 6%
O=C(CCCn1c(=S)[nH]c2cc3c(cc2c1=O)OCO3)N1CCN(c2ccccn2)CC1 | 1 | u | 1 | u | u | 13µM*
COc1cc(N=Nc2cccc(S(N)(=O)=O)c2)c2ccccc2c1N | 41 | -1% | u | u | 18µM* | 11µM*
Cc1ccc(OCC(=O)N(C)CC(=O)Nc2c(Cl)cccc2Cl)cc1C | -4 | x | x | x | x | x
C/C(=N\NC(=O)c1c(Cl)c(C)nn1C)c1cccc(NC(=O)COc2ccc(Cl)cc2)c1 | -5 | -27% | -12 | u | 16µM* | 12%
Cc1ccc(C(C(=O)NC2CCCC2)N(Cc2ccc3c(c2)OCO3)C(=O)c2snc(C(N)=O)c2N)cc1 (stereo not given) | -5 | -24% | -21 | -18% | -14% | -1%
COc1ccc(CCCc2n[nH]c(=S)n2C)cc1C | -6 | -3%[10 µM] | -3 | -29% | -12% | 5µM*
Nc1nc(-c2ccccc2)cn1N | -1 | 7.1µM* | 31 | u | u | 3.2µM*
CCC(=O)N1CCc2cc(OC)c(OC)cc2C1COc1ccccc1OC (stereo not given) | -1 | 5% | 3 | u | u | 5%
CCCCCn1c(=O)[nH]c2cc(C(=O)N3CCN(c4ccc(C(C)=O)cc4)CC3)ccc2c1=O | -10 | u | -21 | 15µM* | 15µM* | 42%
CCOc1c2ccc(C(=O)NCc3ccco3)cc2nn1CCOC | 8 | -4% | 15 | -2% | 0% | 15%
SMILES | LDHA block | VP16 counter | IL1B secr inh | TDP1 cell CPT | TDP1 cell noCPT | RORg inh
COc1ccccc1CN1CCc2ccccc2C1 | 5 | x | x | x | x | x
COc1ccc(OC)c(CN2CCCCCC2c2cccs2)c1 (stereo not given) | -5 | x | x | x | x | x
COc1ccccc1N1CCN(C(=O)c2cccc(Oc3ccccc3)c2)CC1 | -1 | 1% | 22 | -30% | -15% | 16%
CCCCCCCCCCS(=O)(=O)N/N=C/c1c[nH]c2ccccc12 | 0 | x | x | x | x | x
O=C(Cc1c[nH]c2ccccc12)NCC(=O)N1CCN(c2ccccc2)CC1 | -1 | x | x | x | x | x
CCc1ccc(Cl)c(CC)c1NC(=O)C=C(C)C | -22 | x | x | x | x | x
S=C(NC1CCCCC1)NN(c1ccccc1)c1ccccc1 | -7 | 5.6µM* | 9 | u | u | 2.5µM*
CCn1c2ccccc2c2cc(NC(C)=O)ccc21 | -5 | 7% | 11 | 15% | 1% | -2%
O=C(O)c1ccc(/C=C2/SC(=S)N(Cc3ccccc3)C2=O)cc1 | -5 | 7% | 20 | -23% | 18% | 38%
NC(=O)C1CCCN1S(=O)(=O)c1ccc(Br)s1 (stereo not given) | -5 | x | x | x | x | x
O=C(NCc1cccc(C(F)(F)F)c1)OCC(F)(F)F | -1 | x | x | x | x | x
COC(=O)CSc1nc(N2CCOCC2)c2c(c1C#N)CC(C)(C)OC2 | 4 | -10% | 17 | 0% | -25% | 2%
C=C(C1=CCN(S(=O)(=O)C(C)(C)C)[C@H]1CCO)c1ccccc1 | -10 | x | 21 | u | 16µM* | x
CCN(C(=O)c1nn(-c2ccc(OC)c(Cl)c2)c(=O)c2c1c1ccccc1n2C)c1cc(OC)ccc1OC | -7 | x | x | u | 15µM* | x
CCCCC1(C)Cc2ccccc2C(=S)N1 (stereo not given) | 2 | 5.6µM* | -4 | 23µM* | u | 1µM*
CCCCc1ccc(NC(=S)NNC=O)cc1 | -13 | x | x | x | x | x
CC(=O)Nc1ccc(-c2ccnc3c2CC(C(=O)Nc2cccc(C(F)(F)F)c2)O3)cc1 (stereo not given) | 0 | x | -2 | 23µM* | -73% | x
